Assay outcomes deposited in PubChem by National Center for Advancing Translational Sciences (NCATS).
TGFb SMAD3 inh: TGF-b pathway inhibition; 410,000 tested, 1.2% active; Potency, µM (titrated, usually from 46.1 µM), most hits filed as inhibitors; AID 588855; HepG2 CAGA-GFP TGF-b/SMAD3 reporter, GFP fluorescence, 18 h; TGF-beta stimulated, 500 pg/mL final; note: nearly all actives have a fitted effect of over 65% in size
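Read-out: total well GFP (ex488/em500-530) summed from mean per-cell fluorescence. Cells: HEPG2 CAGA-GFP, 1% FBS DMEM, 18 h at 37 degrees C with 500 pg/mL final TGF-beta. Unstimulated wells served as the full-inhibition control; stimulated DMSO wells = 0%.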
ATXN2 expr inh: ATXN2 expression inhibition; HEK-293 ATXN2-luciferase reporter, luminescence, 24 h; Potency, µM (top dose mostly 57 µM), hits mostly inhibitors; 360,000 tested, 0.72% active; AID 1745845; note: nearly all actives have a fitted effect of over 55% in size
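qHTS (up to 57 uM final) was run with 24 h compound exposure of reporter cells at 37 °C. Each well was multiplexed: SteadyGlo luminescence measured ATXN2-luciferase expression after a fluorogenic Gly-Phe-AFC viability readout (25 uM final).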
HT1080 IDH1KD tx: HT-1080 IDH1 knockdown cell toxicity (counter line) | 360,000 tested, 2% active | Potency, µM (highest dose often 46.1 µM), usual class: cytotoxic | HT-1080 IDH1 knockdown viability, ATP luminescence, 48 h
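% activity derives from luminescence (CellTiter-Glo), normalised to DMSO and no-cell wells. HT-1080-IDH1KD cells, 750/well, had 48 h compound exposure at 37 °C.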
HepG2 tox: HepG2 cytotoxicity, counter-screen for TGF-b inhibitors; HepG2 CAGA-GFP viability, ATP luminescence, 18 h; Potency, µM (highest dose often 46.1 µM), most hits filed as cytotoxic; 410,000 tested, 0.76% active; AID 588856
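HepG2 CAGA-GFP cells (1000/well, DMEM with 1% FBS) received compound, then TGF-beta at 500 pg/mL final, and were incubated 18 hours at 37 degrees C. Viability was read by CellTiter-Glo luminescence. Media-only wells were set as complete cell-killing and DMSO as no toxicity.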
HT1080-NT tox: kills 2HG-producing HT-1080-NT fibrosarcoma cells | Potency, µM (top dose mostly 46.1 µM), actives largely listed as cytotoxic | 360,000 tested, 1.6% active | HT-1080-NT fibrosarcoma viability, CellTiter-Glo ATP luminescence, 48 h;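 note: NT is the 2HG producing partner of a matched IDH1 knockdown line; nearly all actives have a fitted effect of over 55% in size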
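A 48-hour cytotoxicity screen used HT-1080-NT cells plated 2 hours before compound delivery. ATP-based CellTiter-Glo luminescence measured viability, normalized to DMSO and no-cell controls.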
ATXN viability: reduces viability in counter-screen for ATXN expression inhibitors | AID 651635 | S2 cells (HEK-293 line with an ATXN2-luciferase reporter) viability, CellTiter-Fluor protease fluorescence, 24 h | Potency, µM (highest dose often 56.7 µM), hits mostly cytotoxic | 400,000 tested, 0.49% active; note: nearly all actives have a fitted effect of over 40% in size
Each line names hits and unclear results; the compound was inactive in the other large screens. In the library only some 3.8% were active in any assay of this set; here they are far more common. Calls come from the whole dose curve; as a rule, active = well fitted curve in the direction sought with a large enough effect; inconclusive = small, poorly fitted or top-dose-only effect, or another doubt; inactive = no such curve, though single readings can be large; an effect the other way counts as inactive or inconclusive.

O=C(C[n+]1ccc(/C=C/c2ccccc2)cc1)c1ccc2c(c1)OCCO2	HT1080 IDH1KD tx 16µM, HT1080-NT tox inconclusive
Cc1cc(OCC(=O)Nc2ccncc2)cc(C)c1Br	HT1080 IDH1KD tx 10.3µM
CC(=O)Nc1nonc1-c1nc2ccccc2n1Cc1nnc(C)o1	none
Cc1ccc(C)c(N2CCN(C(=O)Cn3ncc4c(=O)oc5ccccc5c43)CC2)c1	none (no result: HT1080 IDH1KD tx, HT1080-NT tox)
NC(Cc1ccccc1)c1csc(Nc2nccc(C(F)(F)F)n2)n1 (stereo unspecified)	TGFb SMAD3 inh 16µM, ATXN2 expr inh inconclusive, HT1080 IDH1KD tx inconclusive, HepG2 tox 16µM, HT1080-NT tox inconclusive
O=C(NCc1ccccc1Cl)c1ccc2c(c1)ncn2-c1cccc(F)c1	none (no result: HT1080 IDH1KD tx, HT1080-NT tox)
CC(C)N1CCc2c(sc(NC(=O)c3cc4cc([N+](=O)[O-])ccc4s3)c2C(N)=O)C1	TGFb SMAD3 inh inconclusive, ATXN2 expr inh inconclusive, HT1080 IDH1KD tx inconclusive, HepG2 tox 12.6µM, HT1080-NT tox inconclusive (no result: ATXN viability)
CC1CCC(C(=O)N(c2cc(C#CC(C)(C)C)sc2C(=O)O)C2CCC(O)CC2)CC1 (stereo unspecified)	none (no result: TGFb SMAD3 inh, HT1080 IDH1KD tx, HepG2 tox, HT1080-NT tox, ATXN viability)
COc1ccc(C2=Nc3ccccc3NC(=O)C2N(Cc2ccc(F)cc2)C(=O)c2ccco2)cc1 (stereo unspecified)	TGFb SMAD3 inh inconclusive, HT1080 IDH1KD tx inconclusive, HT1080-NT tox inconclusive, ATXN viability inconclusive
CCCc1c(-c2cccc(Cl)c2)ncn1CCc1ccccc1OC	ATXN2 expr inh inconclusive, HT1080 IDH1KD tx inconclusive, HT1080-NT tox inconclusive, ATXN viability 22µM (no result: TGFb SMAD3 inh, HepG2 tox)
COc1cccc(CC2(CO)CCCN(C/C=C/c3ccccc3OC)C2)c1 (stereo unspecified)	none (no result: ATXN2 expr inh)
CC(C)(C)n1ncc2c(=O)n(Cc3ccc(Cl)cc3C(F)(F)F)cnc21	none (no result: ATXN2 expr inh, HT1080 IDH1KD tx, HT1080-NT tox, ATXN viability)
Cc1cc(C)nc(Nc2nc(C(N)Cc3ccccc3)cs2)n1 (stereo unspecified)	TGFb SMAD3 inh inconclusive, HT1080 IDH1KD tx 7.3µM, HT1080-NT tox 5.8µM, ATXN viability inconclusive
COc1ccc(CNC(=O)Cn2c(=O)cc(-c3ccccc3)c3c(C)nn(C)c32)cc1	none (no result: HT1080 IDH1KD tx, HT1080-NT tox)
COc1ccccc1NS(=O)(=O)c1cc(NC(=O)c2ccc(Cl)nc2)ccc1Cl	TGFb SMAD3 inh inconclusive, ATXN2 expr inh 20µM, HT1080 IDH1KD tx inconclusive, HT1080-NT tox inconclusive, ATXN viability inconclusive
O=C(Nc1nc2n(n1)C(c1ccc(Cl)cc1)CC(c1ccc(Cl)cc1)N2)c1ccco1 (stereo unspecified)	TGFb SMAD3 inh inconclusive, HT1080 IDH1KD tx 23.1µM, HT1080-NT tox 23.1µM
NC(=S)NN=C1c2ccccc2-c2ccccc21	TGFb SMAD3 inh 6.3µM, ATXN viability 1.4µM (no result: ATXN2 expr inh)
Cc1cc(C)c2c(ccc3ccccc32)n1	ATXN viability inconclusive
O=C(NN=C1c2ccccc2-c2ccccc21)c1ccccc1	none
O=C(CCCCn1c(=O)c2ccccc2n(Cc2ccc(F)cc2)c1=O)NCc1ccco1	HT1080-NT tox 18µM, ATXN viability inconclusive
Cn1nnnc1Sc1ncnc2scc(-c3cccc(Br)c3)c12	TGFb SMAD3 inh inconclusive, ATXN2 expr inh 8.91µM, ATXN viability 14.1µM (no result: HT1080 IDH1KD tx, HT1080-NT tox)
CCOC(=O)C1(Cc2cccc(OC)c2)CCN(C/C=C/c2ccc(OC)cc2)CC1	ATXN2 expr inh inconclusive, HT1080 IDH1KD tx inconclusive, HT1080-NT tox 13µM, ATXN viability inconclusive
O=C(O)CSc1ncnc2scc(-c3ccc(Br)cc3)c12	none
COc1ccc(CN2CCOc3ccc(CN4CCC(O)(c5cccnc5)CC4)cc3C2)c(C)c1C	none (no result: TGFb SMAD3 inh, ATXN2 expr inh, HT1080 IDH1KD tx, HepG2 tox, HT1080-NT tox)
CC(O)(CS(=O)(=O)Cc1cccc(C(F)(F)F)c1)C(=O)Nc1cccc(C(F)(F)F)c1 (stereo unspecified)	TGFb SMAD3 inh inconclusive, HT1080 IDH1KD tx 15.8µM, HT1080-NT tox inconclusive, ATXN viability inconclusive
CCC(C)NCCC(=O)Nc1ccc(Cl)c(S(=O)(=O)Nc2ccc(Cl)cc2)c1 (stereo unspecified)	HT1080 IDH1KD tx 14.6µM, HT1080-NT tox inconclusive
Cc1ccc(NNC(=O)C(=O)N2CCCCC2)cc1	HT1080 IDH1KD tx 4.1µM, HT1080-NT tox inconclusive, ATXN viability inconclusive
Cc1ccc(NC(=S)NNc2ccc([N+](=O)[O-])cc2S(=O)(=O)Nc2ccccc2C(=O)O)cc1C	TGFb SMAD3 inh inconclusive, ATXN viability 32µM
Cc1ccc(-c2noc(CNC(=O)c3ccc(Br)o3)n2)cc1	TGFb SMAD3 inh inconclusive (no result: ATXN2 expr inh, HT1080 IDH1KD tx, HT1080-NT tox, ATXN viability)
COc1ccc(CCNC(=O)CCCCn2c(=O)c3ccccc3n(Cc3ccc(Cl)cc3)c2=O)cc1OC	ATXN viability inconclusive (no result: HT1080 IDH1KD tx, HT1080-NT tox)
